Pf apPOL inh = Pf-apPOL DNA polymerase inhibition; Recombinant Pf-apPOL, molecular beacon fluorescence, 1.5 h; inhibition, % at 10 µM; hit rate 0.25% among 210,000; AID 1794808
mHTT-CaM PPI inh = disrupts binding of mutant huntingtin to calmodulin | inhibition, % at 15 µM | hit rate 3.6% among 190,000 | AlphaScreen His-mHTT/GST-CaM binding, luminescence
Hits are given with their value. This is one part of a sample in which hits are shown more often than they occur. Cut-off read from the data, not from the text of the source: active = inhibition above about 50%; inactive = the rest.

O=C(O)C1(c2ccc([N+](=O)[O-])cc2)CCCC1 was read as Pf apPOL inh inactive and mHTT-CaM PPI inh 94.5.
Screening CCOc1ccccc1Nc1cc(C)nc2c(C)cccc12 returned Pf apPOL inh inactive and mHTT-CaM PPI inh inactive.
O=C(NCc1cccnc1)c1nc2ccccn2c1-c1ccc(F)cc1 was read as Pf apPOL inh inactive and mHTT-CaM PPI inh inactive.
CCCCC(=O)N1CCc2c(c(-c3nnc(SC)n3CC)nn2C)C1 was read as Pf apPOL inh inactive and mHTT-CaM PPI inh inactive.
For CCC(=O)NCCc1csc(C2CCCN(C(=O)c3cccn3C)C2)n1 (stereo not drawn) the results were Pf apPOL inh inactive and mHTT-CaM PPI inh inactive.
Screening Cc1occc1C(=O)Nc1ccc(F)c(Cl)c1 returned Pf apPOL inh inactive and mHTT-CaM PPI inh inactive.
Cc1cccc(NC(=O)C2CCN(c3nnc4cccc(C)n34)CC2)c1 was read as Pf apPOL inh inactive and mHTT-CaM PPI inh inactive.
Cc1ccc(N2CCN(C(=O)c3cccc4[nH]cc(CN5CCCC5)c34)CC2)cc1 was read as Pf apPOL inh inactive and mHTT-CaM PPI inh 78.
For CC1CCC(C(C)C)C(OCC(O)CN2CCN(Cc3ccccc3)CC2)C1 (stereo not drawn) the results were Pf apPOL inh inactive and mHTT-CaM PPI inh inactive.
For CCCN(C)C(=O)CCC1CCN(c2cc(NCC)ncn2)CC1 the results were Pf apPOL inh inactive and mHTT-CaM PPI inh inactive.
`CCS(=O)(=O)N1CCN(c2ccc([N+](=O)[O-])c(NC3CC3)c2)CC1` gave Pf apPOL inh inactive and mHTT-CaM PPI inh inactive.
For Cc1ccnc(NC(=O)Cn2cccc2-c2nc(-c3ccccc3)cs2)c1 the results were Pf apPOL inh inactive and mHTT-CaM PPI inh 54.
COc1ccccc1-c1nnc(NC(=O)C2CC(=O)N(c3ccc(F)cc3)C2)o1 (stereo not drawn) was read as Pf apPOL inh inactive and mHTT-CaM PPI inh inactive.
O=C(Nc1ccc2c(c1)OCO2)N1CC2CCCN2c2ccccc21 (stereo not drawn) was read as Pf apPOL inh inactive and mHTT-CaM PPI inh 80.9.
`COc1ccc(Cl)cc1S(=O)(=O)NCC(c1ccc2c(c1)CCN2C)N(C)C` (stereo not drawn) gave Pf apPOL inh inactive and mHTT-CaM PPI inh 69.
CCOc1cc(CNc2ccccc2SC)ccc1O was read as Pf apPOL inh inactive and mHTT-CaM PPI inh inactive.
`O=C(c1ccco1)N1CCN(Cc2ccc([N+](=O)[O-])cc2)CC1` gave Pf apPOL inh inactive and mHTT-CaM PPI inh inactive.
`Cc1cc2c(cc1C)N[C@]1(C[C@H]3CCC(=O)N4CC[C@@H](C1)[C@@H]34)C(=Nc1ccccc1C)N2` gave Pf apPOL inh inactive and mHTT-CaM PPI inh inactive.
COCCn1c(C2CCN(C(=O)Nc3ccc(C(F)(F)F)cc3)C2)nc2cccnc21 (stereo not drawn) was read as Pf apPOL inh inactive and mHTT-CaM PPI inh inactive.
For CC(C)Oc1ccc(CNC(=O)C2CCN(c3cncnc3N(C)C)CC2)cc1 the results were Pf apPOL inh inactive and mHTT-CaM PPI inh inactive.
CC(C)CC(C(=O)Nc1cccc(Cl)c1)N1C(=O)c2ccccc2C1=O (stereo not drawn) was read as Pf apPOL inh inactive and mHTT-CaM PPI inh 63.0.
Screening Cc1[nH]c2ccc(Cl)cc2c(=O)c1CN1CCCC1 returned Pf apPOL inh inactive and mHTT-CaM PPI inh inactive.
`O=C(NCc1ccccc1)Nc1cccc(-c2ccc(N3CCCC3)nn2)c1` gave Pf apPOL inh inactive and mHTT-CaM PPI inh 85.
For CC1C(=O)N(Cc2cn(CCC3OCCO3)nn2)CCS(=O)(=O)N1Cc1ccc(-c2ccccc2)cc1 (stereo not drawn) the results were Pf apPOL inh inactive and mHTT-CaM PPI inh 74.1.
Screening COc1cc(OC)cc(C(=O)Nc2nc(-c3ccccn3)cs2)c1 returned Pf apPOL inh inactive and mHTT-CaM PPI inh 100.
Screening O=C(NCC1CCN(S(=O)(=O)C2CC2)CC1)Nc1ccccc1C(F)(F)F returned Pf apPOL inh inactive and mHTT-CaM PPI inh inactive.
`CCCCOC(=O)CCN1C(=O)C(=Cc2ccc(OC)cc2)SC1=S` gave Pf apPOL inh inactive and mHTT-CaM PPI inh inactive.
COc1ccccc1C(=O)Nc1nnc(C2CC(=O)N(c3ccccc3)C2)o1 (stereo not drawn) was read as Pf apPOL inh inactive and mHTT-CaM PPI inh inactive.
`O=C(Nc1cccc(-c2ccc3nnc(-c4cccnc4)n3n2)c1)c1ccc(F)cc1F` gave Pf apPOL inh inactive and mHTT-CaM PPI inh 79.5.
For N#Cc1nc(COc2ccc(Br)cc2)oc1N1CCCCC1 the results were Pf apPOL inh inactive and mHTT-CaM PPI inh 51.
Cc1ccc(N=c2oc3c(C)ncc(CO)c3cc2C(=O)Nc2cccc(C)c2)cc1 was read as Pf apPOL inh inactive and mHTT-CaM PPI inh inactive.
Screening CC(=O)C1=C(C)NC(SCC(=O)c2ccccc2)=C(C#N)C1c1cccnc1 (stereo not drawn) returned Pf apPOL inh inactive and mHTT-CaM PPI inh inactive.
For CSCCC(C(=O)O)n1c(O)c(C2=c3cc(Br)ccc3=NC2=O)sc1=S (stereo not drawn) the results were mHTT-CaM PPI inh 51.
For CCN(CC)S(=O)(=O)c1ccc2oc(C(=O)Nc3cccc(Cl)c3C)c(C)c2c1 the results were Pf apPOL inh inactive and mHTT-CaM PPI inh inactive.
COc1ccc(S(=O)(=O)n2cc([N+](=O)[O-])cn2)cc1OC was read as Pf apPOL inh inactive and mHTT-CaM PPI inh 100.0.
For COc1ccccc1OCC(O)CNC1CCCC1 (stereo not drawn) the results were Pf apPOL inh inactive and mHTT-CaM PPI inh inactive.
O=C(O)CCC(=O)Nc1ccccc1F was read as Pf apPOL inh inactive.
`CC(C)NC(=O)c1nsc(C(=O)N2CCN(c3ncccn3)CC2)c1N` gave Pf apPOL inh inactive and mHTT-CaM PPI inh inactive.
Cc1ccc(S(=O)(=O)N=C2C=CC(=O)C(Br)=C2)c(C)c1 was read as Pf apPOL inh inactive and mHTT-CaM PPI inh 93.
COc1ccc(Cl)cc1N(CC(=O)N1CCOCC1)S(=O)(=O)c1ccc(C)cc1 was read as Pf apPOL inh inactive and mHTT-CaM PPI inh inactive.
Screening COc1cccc(C(=O)NC(c2ccco2)c2cc(Cl)c3cccnc3c2O)c1 (stereo not drawn) returned Pf apPOL inh inactive and mHTT-CaM PPI inh 80.1.
`COc1ccc2c(c1)OCC1c3cc4c(cc3OC21)OCO4` (stereo not drawn) gave Pf apPOL inh inactive.
c1ccc(CN2CCCC(c3nc(-c4cccnc4)n[nH]3)C2)nc1 (stereo not drawn) was read as Pf apPOL inh inactive and mHTT-CaM PPI inh 99.
`Cc1ccc(CN2C(=O)NC3(CCN(C(=O)COc4cccc(C)c4)CC3)C2=O)cc1` gave Pf apPOL inh inactive and mHTT-CaM PPI inh inactive.
Screening Cc1nc2ncccn2c1-c1csc(Nc2ccccc2)n1 returned Pf apPOL inh inactive and mHTT-CaM PPI inh 97.
COc1ccccc1C1C(C#N)=C(N)SC(N)=C1C#N was read as Pf apPOL inh inactive and mHTT-CaM PPI inh inactive.
Nc1cc(N)nc(SCC(=O)NCc2ccccc2)n1 was read as Pf apPOL inh inactive and mHTT-CaM PPI inh inactive.
For O=C(c1ccccc1)N1CCCCC1c1nncn1Cc1ccccc1 (stereo not drawn) the results were Pf apPOL inh inactive and mHTT-CaM PPI inh inactive.
For CCN(CC)c1ncnc2c1ncn2C1OC(CO)C(O)C1O (stereo not drawn) the results were Pf apPOL inh inactive and mHTT-CaM PPI inh inactive.
For O=C(Cn1nc(-n2cccn2)ccc1=O)Nc1ccc(-n2cnnn2)cc1 the results were Pf apPOL inh inactive and mHTT-CaM PPI inh inactive.
COc1ccc(-c2csc(=Nc3ccc(Cl)cc3)n2CCCO)cc1F was read as Pf apPOL inh inactive and mHTT-CaM PPI inh 76.
For COc1ccc2nc(-c3ccco3)c(-c3ccco3)nc2c1 the results were Pf apPOL inh inactive and mHTT-CaM PPI inh 98.6.
For CCC[C@H]1CN(c2ccccc2)C(=O)[C@@H]1CC(=O)Nc1ccc(Br)cc1 the results were Pf apPOL inh inactive and mHTT-CaM PPI inh inactive.
`Cc1nc(N2CCN(C(=O)c3ccccc3F)CC2)c2c3c(sc2n1)CCCC3` gave Pf apPOL inh inactive and mHTT-CaM PPI inh inactive.
